LMNA splice mod: qHTS Assay for Modulators of Lamin A Splicing; 200,000 tested, 0.01% active; HeLa LMNA splicing GFP/RFP minigene ratio, 48 h; AID 1487, 2009; Potency, µM (titrated, usually from 46.1 µM), inactives show at the top dose ratio change, negative = inhibition, usual class: inhibitors; active = well fitted inhibition curve with a large enough effect in the signal ratio, with a control signal flat, not every such curve was filed as active; inconclusive = small, poorly fitted or top-dose-only effect, or effect the other way, or a change in a side signal; the % refers to the signal ratio; also: potency is read from the fitted curve at half-maximal effect
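Read-out is the ratio of GFP to DsRed2 object intensity, acquired by 488 nm laser-scanning cytometry on HeLa lamin A-EGFP minigene reporter cells. Compound incubation 48 hrs at 37 °C in Opti-MEM with 2% FBS; DMSO 0.5% final.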
ALOX12 inhib: qHTS Assay for Inhibitors of 12-hLO (12-human lipoxygenase) | purified 12-hLO, xylenol orange hydroperoxide absorbance | Potency, µM (series often up to 57.1 µM), for the others: at the highest dose activity change, negative = inhibition, hits mostly inhibitors | 150,000 tested, 0.12% active | AID 1452, 2008 | Polyunsaturated fatty acid lipoxygenase ALOX12 (Homo sapiens), P18054; active = well fitted inhibition curve with a large enough effect; inconclusive = small, poorly fitted or top-dose-only effect; also: potency is read from the fitted curve at half-maximal effect; nearly all actives have a fitted effect of over 55% in size
Target sequence (P18054 whole entry, looked up): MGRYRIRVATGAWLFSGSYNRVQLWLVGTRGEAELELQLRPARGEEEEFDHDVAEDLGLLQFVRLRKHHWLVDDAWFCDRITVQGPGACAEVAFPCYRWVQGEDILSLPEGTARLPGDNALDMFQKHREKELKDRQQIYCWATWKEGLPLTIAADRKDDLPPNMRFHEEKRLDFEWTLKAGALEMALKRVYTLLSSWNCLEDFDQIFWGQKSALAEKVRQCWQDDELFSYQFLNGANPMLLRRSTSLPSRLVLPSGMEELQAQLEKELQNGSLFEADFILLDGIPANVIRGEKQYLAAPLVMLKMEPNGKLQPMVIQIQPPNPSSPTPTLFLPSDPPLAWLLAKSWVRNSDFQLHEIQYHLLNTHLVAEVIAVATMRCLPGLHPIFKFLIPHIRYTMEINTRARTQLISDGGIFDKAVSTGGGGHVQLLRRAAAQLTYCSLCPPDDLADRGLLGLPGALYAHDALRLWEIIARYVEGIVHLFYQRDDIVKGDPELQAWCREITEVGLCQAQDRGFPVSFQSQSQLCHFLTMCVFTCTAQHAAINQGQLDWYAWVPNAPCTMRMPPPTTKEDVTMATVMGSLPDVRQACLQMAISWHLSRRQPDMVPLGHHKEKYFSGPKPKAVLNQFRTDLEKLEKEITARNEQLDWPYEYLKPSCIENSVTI
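Purified human 12hLO (150 nM final) was preincubated with compounds for 15 min at room temperature in 25 mM Hepes pH 7.0, 0.01% Triton X-100, then reacted with 40 uM arachidonic acid for 30 min. Hydroperoxide was detected with ferrous iron/xylenol orange.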
ALDH1A1 block: qHTS Assay for Inhibitors of Aldehyde Dehydrogenase 1 (ALDH1A1) | Aldehyde dehydrogenase 1A1 (Homo sapiens), P00352 | Purified ALDH1A1, NADH fluorescence, propionaldehyde substrate | Potency, µM (series often up to 75.3 µM), without a hit: at the top dose activity, negative = inhibition, hits mostly inhibitors | 220,000 tested, 7.3% active | AID 1030, 2008;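 also: potency is read from the fitted curve at half-maximal effect; plate controls were no enzyme wells and a reference inhibitor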
HPGD inh: qHTS Assay for Inhibitors of HPGD (15-Hydroxyprostaglandin Dehydrogenase) | 15-hydroxyprostaglandin dehydrogenase [NAD(+)] (Homo sapiens), P15428 | purified HPGD, NADH fluorescence kinetic, PGE2 substrate | Potency, µM, inactives show at the top dose activity change, negative = inhibition, most hits filed as inhibitors | 150,000 tested, 4.3% active | AID 894, 2007; also: potency is read from the fitted curve at half-maximal effect
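20 nM HPGD preincubated 15 min at room temperature with compound in 50 mM Tris-HCl pH 8, 0.01% Tween 20. Started with 1 mM NAD+ and 30 uM prostaglandin E2; NADH fluorescence (360/450 nm) read 5 times over 30-s intervals, last minus first.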
PNC assembly inh: High Content Assay for Compounds that inhibit the Assembly of the Perinucleolar Compartment; 140,000 tested, 3.1% active; PC3M PTB-GFP, PNC prevalence imaging, 16 h; hits give low values; activity change (PNC), negative = inhibition, % at 10 µM;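 active = readout at or below -70, meaning at least 70% loss of cells showing the perinucleolar compartment, a nuclear body marking cancer cells; inconclusive = readout between -30 and a set limit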;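 also: plate controls were DMSO wells for no effect and camptothecin positive control wells for full effect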
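Compounds are pinned in duplicate onto adhered PC3M cells stably expressing GFP-tagged PTB and incubated 16 h at 37 C. Cells are then fixed, nuclei stained with Hoechst, and PNC-positive cells counted.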
The depositor's hits bear a star; i = inactive; ? = inconclusive; nt = not tested or not shown; [ ] = another dose, or the depositor's remark. The list is not random: actives were taken first. Their share in the collection is about 10%. Unless noted, calls follow the shape of the dose curve; as a rule, active = well fitted inhibition curve with a large enough effect (not every such curve was filed as active); inconclusive = small, poorly fitted or top-dose-only effect, or another doubt; inactive = no such curve, though single readings can be large or run the other way. Unless noted, % is scaled to controls: 0 for no effect and ±100 for the full control effect.

SMILES | LMNA splice mod | ALOX12 inhib | ALDH1A1 block | HPGD inh | PNC assembly inh
COc1ccc(-c2[nH]ncc2CN2CCN(C(=O)c3ccco3)CC2)cc1F | nt | nt | -16% | nt | nt
Cc1cc(C)nc(SCc2nnc(SCC(=O)O)n2-c2ccccc2)n1 | 17%[46 µM] | nt | 8% | nt | nt
Cc1ccccc1N(CC(=O)O)S(C)(=O)=O | -1% | 4% | 5% | -10% | -104*
O=C(N/N=C/c1ccc([N+](=O)[O-])cc1)c1ccc2nc[nH]c2c1 | ? | -1% | 6.3µM* | -10% | -88*
CCc1cc(C(=O)c2ccc(C)cc2)c(NC(=O)CCl)s1 | ? | -5% | 2.5µM* | -16% | -10
Cc1cccc(CSc2nnnn2-c2ccccc2)c1 | 16% | 3% | ? | -18% | ?
CCOc1ccc(C2NC(=O)C(C#N)=C(S)N2c2ccc(OC)cc2)cc1OC (configuration not stated) | 10% | 1% | 20µM* | -29% | 20
CN1CCN(C(=S)C(=O)Nc2ccc(Br)cc2)CC1 | ? | nt | 7.9µM* | nt | nt
Cc1ccc(-c2cc(C(=O)N/N=C/c3c(C)nn(-c4ccccc4)c3C)n[nH]2)s1 | ? | 1% | ? | ? | -115*
COc1cc(-c2cc(N)n(S(=O)(=O)c3ccccc3)n2)cc(OC)c1OC | -21% | -2% | 5% | -14% | -8
CC1CN(c2c(F)c(N)c3c(=O)c(C(=O)O)cn(C4CC4)c3c2F)CC(C)N1 (configuration not stated) | ? | -1%[0.00818 µM] | 8% | -11% | nt
Cc1ccc(NC(N)=S)cc1C | -5% | -4% | -3% | -9% | -125*
CCOc1cc(/C=N/NC(=O)c2nn(C)cc2Br)ccc1OCc1ccccc1Cl | 2% | -2% | 2% | -29% | -112*
O=C(CSc1nccn1Cc1ccccc1)Nc1ccc2c(c1)OCO2 | 3%[46 µM] | nt | nt | nt | nt
O=C(NCC(c1cccnc1)N1CCN(c2ccc(F)cc2)CC1)c1ccc(F)cc1 (configuration not stated) | ? | -7% | 32µM* | -12% | -21
Cc1cc(C)c2c(-n3cccc3)c(C(=O)NNS(=O)(=O)c3ccccc3)sc2n1 | 12% | -14% | 4.5µM* | -8% | -15
COc1ccc(-c2noc(N3CCC(C(=O)N(C)c4cc(Cl)ccc4OC)CC3)n2)cc1 | 0%[46 µM] | nt | nt | nt | nt
COc1ccc2cc(C(=O)NCc3ccc4c(c3)CCN4C(=O)c3ccccc3)[nH]c2c1 | -9%[46 µM] | nt | nt | nt | nt
CNC(=S)N/N=C1\CC(c2ccccc2)Oc2ccccc21 (configuration not stated) | nt | nt | 4% | nt | nt
O=c1oc2ccccc2c(O)c1CN1CCCCC1 | ? | -10% | 14µM* | -27% | -26
O=C(Cn1cnc2ccccc2c1=O)Nc1nnc(SCc2ccccc2)s1 | -8% | 2% | 9% | 22µM* | 17
Cc1c(C(=O)N2CCN(Cc3ccc4c(c3)OCO4)CC2)cccc1[N+](=O)[O-] | ? | -1% | 2% | -1% | 162
COc1ccc(-c2nc(C)c(CCNC(=O)C(=O)Nc3ccccc3F)s2)cc1 | 9%[46 µM] | nt | nt | nt | nt
COc1cccc(C(=O)CSc2nnc(-c3cc(OC)c(OC)c(OC)c3)o2)c1 | -11% | 2% | ? | -30% | 1
Cc1ccc(NC(=O)c2c(C)nn(-c3ccccc3)c2Cl)c(C)c1 | 7% | -5% | -12% | 14µM* | 37
SMILES | LMNA splice mod | ALOX12 inhib | ALDH1A1 block | HPGD inh | PNC assembly inh
CCN(CC)S(=O)(=O)c1ccc(C(=O)Nc2cc3oc4ccccc4c3cc2OC)cc1 | 8% | -3% | ? | -13% | 12
CN(C)c1ccc(/C=[N+](\[O-])C(C)(C)/C=N/O)cc1 | 11% | -3% | 22µM* | -19% | 12
Cc1cc(C)c2[nH]c(O)c(N=NC(=S)NCC3CCCO3)c2c1 (configuration not stated) | 5% | -1% | 0.079µM* | -15% | -12
CCCCC1=CC2=C(OC(C)=O)C(=O)C(C)(OC(=O)CCC(=O)OC)C(=O)C2=CO1 (configuration not stated) | nt | 2% | 0% | -9% | nt
COc1ccccc1CN1CCN(C2CCN(C(=O)NC(C)C)CC2)C(=O)C1=O | -8%[46 µM] | nt | nt | nt | nt
N=c1nc(N2CCCCC2)cc(N)n1O | ? | 0% | -5% | -5% | -115*
O=C(/C=C\NCC(=O)c1ccccc1)c1ccc2ccccc2c1 | ? | -8% | 4.5µM* | nt | ?
COc1ccc(C(=O)Nc2cc(-c3nn4c(C)nnc4s3)ccc2C)cc1 | 11% | -1% | 4% | ? | -9
COCCCNC(=O)C1CCN(S(=O)(=O)c2c(C)noc2/C=C\c2ccc(OC)cc2)CC1 | 6% | 2% | ? | i | -109*
Cc1ccc(S(=O)(=O)COCCN2CCN(S(=O)(=O)c3ccc(C)cc3)CCC2=O)cc1 | nt | -1%[0.00818 µM] | 4% | -6% | nt
CCC(C)(C)NC(=O)c1ccc2c(c1)S(=O)(=O)c1ccccc1C2=O | 4% | -11% | 3.5µM* | 25µM* | ?
Cn1ncc(Cl)c1C(=O)NC(=S)Nc1sc2c(c1C#N)CCCCC2 | 3% | -2% | ? | 25µM* | 85
COc1cc(/C=C2/NC(=O)N(CC(=O)Nc3ccc(C)cc3)C2=O)ccc1Oc1ccc([N+](=O)[O-])cn1 | ? | nt | -1% | nt | nt
NCS(=O)(=O)O | nt | -5%[11.4 µM] | 1%[13.5 µM] | -8% | nt
COc1ccccc1C(=O)NCc1ccccc1 | 1% | -9% | 12% | 11µM* | -114*
O=C(CCn1c(=O)c2ccccc2n(Cc2ccccc2)c1=O)NCc1ccc2c(c1)OCO2 | 19% | 8% | 2% | -5% | -1
C=CCOC(=O)NC(c1ccc(F)c(F)c1)S(=O)(=O)c1ccc(Cl)cc1 (configuration not stated) | nt | nt | 5% | -6% | nt
CCCCN1C(=O)C(=Nc2cccc3cnccc23)c2ccccc21 | ? | nt | 0.63µM* | nt | nt
Cc1nc(SCC(=O)NC(C)c2ccccc2)c2oc3ccccc3c2n1 (configuration not stated) | 1% | -3% | -7% | -12% | 61
CCOC(=O)CNC(=O)O[C@@H]1C(=O)c2cc(OC)ccc2O[C@H]1c1ccc(OC)c(Br)c1 | nt | nt | 2% | -7% | nt
C=CCNc1cnn(-c2ccc(C)cc2)c(=O)c1Sc1ccc(C)cc1 | nt | nt | 10µM* | nt | nt
COc1ccc(/C=C(\C#N)C(N)=O)c(OC)c1 | nt | 0%[11.4 µM] | -3%[13.5 µM] | -16% | nt
CCOC(=O)C1=C(C)NC(=O)NC1c1ccoc1 (configuration not stated) | 11% | 4% | -1% | -14% | 16
